How the values were obtained:
Test in all cases: log2 ratio of Biotin-Ahx-Ub-VS probe labelling (fragment/DMSO); higher = less target engagement (more negative = stronger competition), active = hit call of the paper (q ≤ 0.05, log2 ratio ≤ -1)
Conditions in all cases: compound concentration: 200 uM; treatment time: 3 h
[1] = target: T1, USP42 (UniProt Q9H9J4)
T1 sequence (whole entry): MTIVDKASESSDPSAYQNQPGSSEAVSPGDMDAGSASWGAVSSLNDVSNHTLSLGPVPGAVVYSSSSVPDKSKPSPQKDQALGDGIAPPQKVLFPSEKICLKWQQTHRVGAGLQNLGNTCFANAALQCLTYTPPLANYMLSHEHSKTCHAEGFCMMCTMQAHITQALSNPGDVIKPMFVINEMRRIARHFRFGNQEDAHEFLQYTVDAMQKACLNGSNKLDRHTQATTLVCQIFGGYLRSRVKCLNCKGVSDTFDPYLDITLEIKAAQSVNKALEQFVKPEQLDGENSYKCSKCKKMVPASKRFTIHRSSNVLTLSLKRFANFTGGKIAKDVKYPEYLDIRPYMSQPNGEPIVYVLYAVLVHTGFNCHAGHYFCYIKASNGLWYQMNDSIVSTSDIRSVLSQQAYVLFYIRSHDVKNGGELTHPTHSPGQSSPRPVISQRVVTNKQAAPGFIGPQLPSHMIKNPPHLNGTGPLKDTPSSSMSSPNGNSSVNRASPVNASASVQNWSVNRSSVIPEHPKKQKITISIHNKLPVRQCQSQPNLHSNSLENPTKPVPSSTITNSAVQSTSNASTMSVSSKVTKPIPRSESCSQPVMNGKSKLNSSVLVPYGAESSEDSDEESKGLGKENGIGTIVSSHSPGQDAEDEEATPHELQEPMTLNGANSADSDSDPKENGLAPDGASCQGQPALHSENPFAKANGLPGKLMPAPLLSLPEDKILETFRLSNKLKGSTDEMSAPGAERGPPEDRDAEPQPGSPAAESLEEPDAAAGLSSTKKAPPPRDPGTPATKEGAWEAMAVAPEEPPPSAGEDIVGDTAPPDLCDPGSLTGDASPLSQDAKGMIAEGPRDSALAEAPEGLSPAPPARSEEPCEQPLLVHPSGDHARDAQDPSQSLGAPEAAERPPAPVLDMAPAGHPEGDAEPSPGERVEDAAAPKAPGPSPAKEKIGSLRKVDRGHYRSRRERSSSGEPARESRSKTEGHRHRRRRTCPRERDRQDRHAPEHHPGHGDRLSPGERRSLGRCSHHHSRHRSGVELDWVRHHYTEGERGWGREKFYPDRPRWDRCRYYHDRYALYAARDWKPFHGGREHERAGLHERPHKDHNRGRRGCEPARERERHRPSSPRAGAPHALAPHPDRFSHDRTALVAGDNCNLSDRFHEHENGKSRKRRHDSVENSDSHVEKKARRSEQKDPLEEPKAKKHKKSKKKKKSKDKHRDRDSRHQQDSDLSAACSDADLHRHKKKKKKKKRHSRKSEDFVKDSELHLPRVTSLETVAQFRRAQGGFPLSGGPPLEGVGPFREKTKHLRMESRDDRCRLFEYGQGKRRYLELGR
Method in brief: (§1)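 Fragment (200 µM) or vehicle was incubated for 3 h with triplicate HEK293T lysate samples of 495 µg, which were then treated with Biotin-Ahx-Ub-VS at 0.5 µM final for 1 h. Labelled DUBs were enriched on NeutrAvidin, digested with LysC and trypsin, and analysed by diaPASEF LC-MS/MS. Values are average log2 fragment/vehicle ratios from an unpaired t-test on global-median-normalised Spectronaut label-free quantities, using proteins with ≥2 unique peptides.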

[2] = target: USP46 (UniProt P62068)
Sequence of USP46 (P62068 whole entry): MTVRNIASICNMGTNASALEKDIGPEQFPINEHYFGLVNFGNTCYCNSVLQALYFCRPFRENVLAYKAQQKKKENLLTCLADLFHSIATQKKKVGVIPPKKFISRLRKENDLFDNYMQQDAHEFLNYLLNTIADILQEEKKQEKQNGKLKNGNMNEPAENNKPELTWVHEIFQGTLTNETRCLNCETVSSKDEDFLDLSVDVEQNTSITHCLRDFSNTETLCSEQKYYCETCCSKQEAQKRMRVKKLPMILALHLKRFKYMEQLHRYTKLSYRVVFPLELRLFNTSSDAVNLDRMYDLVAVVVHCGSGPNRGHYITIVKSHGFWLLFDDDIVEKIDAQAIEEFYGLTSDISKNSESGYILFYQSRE
Method in brief: as §1

[3] = target: T2, USP47 (UniProt Q96K76)
T2 sequence (whole entry): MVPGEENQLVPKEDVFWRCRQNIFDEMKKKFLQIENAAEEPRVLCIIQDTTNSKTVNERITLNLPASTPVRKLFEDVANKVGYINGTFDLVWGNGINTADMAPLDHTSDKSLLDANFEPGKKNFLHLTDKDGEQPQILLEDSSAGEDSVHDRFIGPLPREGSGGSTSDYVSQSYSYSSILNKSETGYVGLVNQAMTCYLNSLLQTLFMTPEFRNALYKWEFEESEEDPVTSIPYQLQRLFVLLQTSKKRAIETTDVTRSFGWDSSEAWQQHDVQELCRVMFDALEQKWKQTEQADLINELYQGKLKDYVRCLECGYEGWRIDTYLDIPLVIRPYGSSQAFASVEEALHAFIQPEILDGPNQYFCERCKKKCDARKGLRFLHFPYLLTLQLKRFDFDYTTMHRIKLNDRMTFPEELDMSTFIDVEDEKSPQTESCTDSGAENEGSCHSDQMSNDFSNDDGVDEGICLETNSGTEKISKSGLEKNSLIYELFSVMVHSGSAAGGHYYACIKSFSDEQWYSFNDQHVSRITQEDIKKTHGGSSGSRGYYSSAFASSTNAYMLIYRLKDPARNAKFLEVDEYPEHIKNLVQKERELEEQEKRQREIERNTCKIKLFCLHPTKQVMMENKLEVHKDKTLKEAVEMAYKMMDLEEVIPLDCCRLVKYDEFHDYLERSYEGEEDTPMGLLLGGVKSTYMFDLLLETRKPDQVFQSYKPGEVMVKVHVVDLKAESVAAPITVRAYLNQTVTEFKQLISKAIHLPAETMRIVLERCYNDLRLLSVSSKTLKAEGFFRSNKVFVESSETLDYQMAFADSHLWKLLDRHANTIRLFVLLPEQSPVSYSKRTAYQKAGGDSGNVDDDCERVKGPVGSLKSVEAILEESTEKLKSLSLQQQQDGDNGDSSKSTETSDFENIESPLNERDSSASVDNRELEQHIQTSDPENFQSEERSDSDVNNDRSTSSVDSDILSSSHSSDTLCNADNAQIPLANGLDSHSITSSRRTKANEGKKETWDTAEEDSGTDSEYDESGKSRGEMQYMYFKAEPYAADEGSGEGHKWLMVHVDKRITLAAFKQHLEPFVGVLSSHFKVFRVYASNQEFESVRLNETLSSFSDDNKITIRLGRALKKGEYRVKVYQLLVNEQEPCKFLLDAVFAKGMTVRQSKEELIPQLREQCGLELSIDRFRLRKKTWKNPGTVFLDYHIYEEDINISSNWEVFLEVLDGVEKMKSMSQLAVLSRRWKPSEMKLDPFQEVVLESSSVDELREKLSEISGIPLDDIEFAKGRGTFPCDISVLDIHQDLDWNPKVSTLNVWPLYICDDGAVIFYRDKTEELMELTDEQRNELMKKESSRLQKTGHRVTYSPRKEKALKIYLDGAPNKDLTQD
Method in brief: as §1

[4] = target: T3, USP48 (UniProt Q86UV5)
T3 sequence (whole entry): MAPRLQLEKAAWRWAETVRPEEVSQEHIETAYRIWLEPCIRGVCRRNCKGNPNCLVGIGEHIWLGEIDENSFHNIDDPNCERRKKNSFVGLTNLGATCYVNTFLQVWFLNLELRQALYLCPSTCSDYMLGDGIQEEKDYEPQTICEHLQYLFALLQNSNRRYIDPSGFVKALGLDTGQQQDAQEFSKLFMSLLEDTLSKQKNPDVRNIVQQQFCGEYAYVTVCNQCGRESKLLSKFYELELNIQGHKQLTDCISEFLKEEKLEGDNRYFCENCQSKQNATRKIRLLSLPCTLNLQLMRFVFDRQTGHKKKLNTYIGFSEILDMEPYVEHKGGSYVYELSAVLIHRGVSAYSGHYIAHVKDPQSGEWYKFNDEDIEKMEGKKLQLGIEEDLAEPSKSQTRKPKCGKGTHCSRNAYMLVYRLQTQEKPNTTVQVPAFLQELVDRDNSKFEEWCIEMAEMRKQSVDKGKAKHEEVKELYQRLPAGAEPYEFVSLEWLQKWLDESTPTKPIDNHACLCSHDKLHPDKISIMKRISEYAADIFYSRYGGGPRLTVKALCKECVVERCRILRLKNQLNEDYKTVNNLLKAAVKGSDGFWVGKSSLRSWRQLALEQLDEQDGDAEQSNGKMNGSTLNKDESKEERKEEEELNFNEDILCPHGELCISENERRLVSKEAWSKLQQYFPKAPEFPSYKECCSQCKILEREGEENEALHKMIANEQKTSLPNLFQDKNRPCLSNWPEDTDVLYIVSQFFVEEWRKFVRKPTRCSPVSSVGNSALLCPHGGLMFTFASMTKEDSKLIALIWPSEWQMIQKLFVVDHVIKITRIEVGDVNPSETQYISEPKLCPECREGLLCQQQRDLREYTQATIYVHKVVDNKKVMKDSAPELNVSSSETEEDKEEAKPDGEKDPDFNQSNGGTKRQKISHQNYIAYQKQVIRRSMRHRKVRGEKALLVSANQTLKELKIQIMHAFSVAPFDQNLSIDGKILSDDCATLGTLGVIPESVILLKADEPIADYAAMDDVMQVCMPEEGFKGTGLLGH
Method in brief: as §1

[5] = target: T4, USP5 (UniProt P45974)
T4 sequence (whole entry): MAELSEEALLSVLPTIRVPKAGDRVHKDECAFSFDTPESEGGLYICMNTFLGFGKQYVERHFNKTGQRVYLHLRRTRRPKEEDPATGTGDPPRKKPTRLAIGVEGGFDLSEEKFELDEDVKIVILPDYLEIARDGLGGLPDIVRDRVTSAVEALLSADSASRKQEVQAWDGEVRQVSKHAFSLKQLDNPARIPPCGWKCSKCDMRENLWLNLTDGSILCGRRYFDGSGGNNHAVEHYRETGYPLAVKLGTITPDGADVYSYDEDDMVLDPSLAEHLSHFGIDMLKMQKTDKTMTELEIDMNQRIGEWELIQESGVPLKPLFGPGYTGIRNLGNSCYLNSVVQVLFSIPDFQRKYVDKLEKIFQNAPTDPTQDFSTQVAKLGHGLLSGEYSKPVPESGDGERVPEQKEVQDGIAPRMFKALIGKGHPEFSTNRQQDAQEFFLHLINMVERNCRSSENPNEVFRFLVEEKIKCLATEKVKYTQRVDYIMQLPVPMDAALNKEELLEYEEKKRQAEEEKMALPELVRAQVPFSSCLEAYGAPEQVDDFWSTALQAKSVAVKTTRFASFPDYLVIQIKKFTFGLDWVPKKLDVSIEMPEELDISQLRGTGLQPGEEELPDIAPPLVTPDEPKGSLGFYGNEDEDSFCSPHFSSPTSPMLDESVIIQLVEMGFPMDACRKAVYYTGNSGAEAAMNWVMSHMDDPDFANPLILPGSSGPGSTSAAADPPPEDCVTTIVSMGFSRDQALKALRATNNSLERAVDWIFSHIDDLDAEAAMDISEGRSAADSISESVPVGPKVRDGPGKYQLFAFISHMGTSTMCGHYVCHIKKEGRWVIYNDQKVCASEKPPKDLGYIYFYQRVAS
Method in brief: as §1

[6] = target: USP54 (UniProt Q70EL1)
Sequence of USP54 (Q70EL1 whole entry): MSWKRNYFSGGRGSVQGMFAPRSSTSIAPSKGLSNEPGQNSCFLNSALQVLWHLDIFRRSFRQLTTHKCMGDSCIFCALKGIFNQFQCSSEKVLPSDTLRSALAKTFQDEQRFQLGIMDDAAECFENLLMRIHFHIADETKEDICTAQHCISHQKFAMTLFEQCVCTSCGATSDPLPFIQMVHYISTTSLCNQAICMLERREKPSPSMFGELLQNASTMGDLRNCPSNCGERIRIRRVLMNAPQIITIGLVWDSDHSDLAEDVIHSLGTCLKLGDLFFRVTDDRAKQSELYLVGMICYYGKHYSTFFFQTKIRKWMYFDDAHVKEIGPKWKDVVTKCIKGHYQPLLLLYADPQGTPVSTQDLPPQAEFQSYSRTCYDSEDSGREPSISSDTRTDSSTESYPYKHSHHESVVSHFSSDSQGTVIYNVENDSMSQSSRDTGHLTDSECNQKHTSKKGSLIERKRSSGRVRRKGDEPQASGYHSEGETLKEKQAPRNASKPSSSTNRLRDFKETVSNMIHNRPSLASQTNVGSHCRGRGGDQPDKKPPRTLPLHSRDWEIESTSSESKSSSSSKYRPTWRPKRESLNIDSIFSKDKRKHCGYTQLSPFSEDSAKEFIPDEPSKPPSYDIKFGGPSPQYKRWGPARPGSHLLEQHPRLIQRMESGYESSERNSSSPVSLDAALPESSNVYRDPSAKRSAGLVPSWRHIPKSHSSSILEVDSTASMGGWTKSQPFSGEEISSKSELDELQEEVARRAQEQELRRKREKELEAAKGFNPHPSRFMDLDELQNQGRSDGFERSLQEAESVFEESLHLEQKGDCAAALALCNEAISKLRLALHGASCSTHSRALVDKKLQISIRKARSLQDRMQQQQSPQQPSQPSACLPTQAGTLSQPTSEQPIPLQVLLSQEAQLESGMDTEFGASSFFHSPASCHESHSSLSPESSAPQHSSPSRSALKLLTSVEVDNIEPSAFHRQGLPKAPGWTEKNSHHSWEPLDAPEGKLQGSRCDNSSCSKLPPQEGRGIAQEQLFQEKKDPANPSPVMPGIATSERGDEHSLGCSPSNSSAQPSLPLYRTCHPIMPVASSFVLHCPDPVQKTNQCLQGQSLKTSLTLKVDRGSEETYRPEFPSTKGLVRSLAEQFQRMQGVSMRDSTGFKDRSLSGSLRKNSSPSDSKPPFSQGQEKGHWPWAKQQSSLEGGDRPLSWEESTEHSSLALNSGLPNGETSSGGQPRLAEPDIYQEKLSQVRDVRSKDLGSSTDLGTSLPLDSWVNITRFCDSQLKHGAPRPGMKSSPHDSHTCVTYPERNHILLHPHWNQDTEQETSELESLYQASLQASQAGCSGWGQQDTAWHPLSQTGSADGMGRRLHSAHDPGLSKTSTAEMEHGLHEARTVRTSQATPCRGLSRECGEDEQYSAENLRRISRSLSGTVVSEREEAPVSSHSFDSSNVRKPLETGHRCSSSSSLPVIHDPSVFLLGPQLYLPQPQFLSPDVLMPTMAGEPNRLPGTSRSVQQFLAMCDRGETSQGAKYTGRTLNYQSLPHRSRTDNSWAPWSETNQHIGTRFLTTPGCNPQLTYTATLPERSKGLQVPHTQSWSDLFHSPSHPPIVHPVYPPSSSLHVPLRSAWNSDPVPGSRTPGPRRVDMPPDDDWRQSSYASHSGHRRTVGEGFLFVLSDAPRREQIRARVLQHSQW
Method in brief: as §1

[7] = target: USP7 (UniProt Q93009)
Sequence of USP7 (Q93009 whole entry, looked up): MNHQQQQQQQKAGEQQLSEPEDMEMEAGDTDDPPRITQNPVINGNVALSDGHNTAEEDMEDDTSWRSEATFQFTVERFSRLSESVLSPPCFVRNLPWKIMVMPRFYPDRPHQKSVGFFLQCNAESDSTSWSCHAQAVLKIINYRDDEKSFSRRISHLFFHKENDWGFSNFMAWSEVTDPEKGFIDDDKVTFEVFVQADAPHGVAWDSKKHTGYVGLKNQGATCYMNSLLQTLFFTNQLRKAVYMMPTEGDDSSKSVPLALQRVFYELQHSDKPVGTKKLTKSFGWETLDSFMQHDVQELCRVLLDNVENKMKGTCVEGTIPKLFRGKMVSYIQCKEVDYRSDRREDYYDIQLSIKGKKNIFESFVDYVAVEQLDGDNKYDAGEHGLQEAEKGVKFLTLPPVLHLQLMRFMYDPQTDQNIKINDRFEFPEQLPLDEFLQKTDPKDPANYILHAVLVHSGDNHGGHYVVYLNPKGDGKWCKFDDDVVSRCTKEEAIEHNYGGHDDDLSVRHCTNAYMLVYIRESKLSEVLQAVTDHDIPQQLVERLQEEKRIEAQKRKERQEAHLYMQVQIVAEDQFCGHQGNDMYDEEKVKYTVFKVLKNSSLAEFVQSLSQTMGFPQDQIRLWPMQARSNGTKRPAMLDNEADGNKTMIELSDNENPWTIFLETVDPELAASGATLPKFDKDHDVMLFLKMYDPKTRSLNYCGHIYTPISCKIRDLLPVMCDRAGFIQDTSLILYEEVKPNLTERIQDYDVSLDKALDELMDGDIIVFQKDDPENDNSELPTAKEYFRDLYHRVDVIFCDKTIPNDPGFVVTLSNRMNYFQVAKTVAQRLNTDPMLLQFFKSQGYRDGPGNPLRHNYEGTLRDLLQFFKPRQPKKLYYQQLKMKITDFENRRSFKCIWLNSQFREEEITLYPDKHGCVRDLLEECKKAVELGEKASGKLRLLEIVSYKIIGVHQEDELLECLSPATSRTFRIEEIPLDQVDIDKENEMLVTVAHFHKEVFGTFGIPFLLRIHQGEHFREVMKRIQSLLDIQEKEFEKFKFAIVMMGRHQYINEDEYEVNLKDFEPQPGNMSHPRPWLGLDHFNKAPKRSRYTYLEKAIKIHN
Method in brief: as §1

[8] = target: T5, USP8 (UniProt P40818)
T5 sequence (whole entry): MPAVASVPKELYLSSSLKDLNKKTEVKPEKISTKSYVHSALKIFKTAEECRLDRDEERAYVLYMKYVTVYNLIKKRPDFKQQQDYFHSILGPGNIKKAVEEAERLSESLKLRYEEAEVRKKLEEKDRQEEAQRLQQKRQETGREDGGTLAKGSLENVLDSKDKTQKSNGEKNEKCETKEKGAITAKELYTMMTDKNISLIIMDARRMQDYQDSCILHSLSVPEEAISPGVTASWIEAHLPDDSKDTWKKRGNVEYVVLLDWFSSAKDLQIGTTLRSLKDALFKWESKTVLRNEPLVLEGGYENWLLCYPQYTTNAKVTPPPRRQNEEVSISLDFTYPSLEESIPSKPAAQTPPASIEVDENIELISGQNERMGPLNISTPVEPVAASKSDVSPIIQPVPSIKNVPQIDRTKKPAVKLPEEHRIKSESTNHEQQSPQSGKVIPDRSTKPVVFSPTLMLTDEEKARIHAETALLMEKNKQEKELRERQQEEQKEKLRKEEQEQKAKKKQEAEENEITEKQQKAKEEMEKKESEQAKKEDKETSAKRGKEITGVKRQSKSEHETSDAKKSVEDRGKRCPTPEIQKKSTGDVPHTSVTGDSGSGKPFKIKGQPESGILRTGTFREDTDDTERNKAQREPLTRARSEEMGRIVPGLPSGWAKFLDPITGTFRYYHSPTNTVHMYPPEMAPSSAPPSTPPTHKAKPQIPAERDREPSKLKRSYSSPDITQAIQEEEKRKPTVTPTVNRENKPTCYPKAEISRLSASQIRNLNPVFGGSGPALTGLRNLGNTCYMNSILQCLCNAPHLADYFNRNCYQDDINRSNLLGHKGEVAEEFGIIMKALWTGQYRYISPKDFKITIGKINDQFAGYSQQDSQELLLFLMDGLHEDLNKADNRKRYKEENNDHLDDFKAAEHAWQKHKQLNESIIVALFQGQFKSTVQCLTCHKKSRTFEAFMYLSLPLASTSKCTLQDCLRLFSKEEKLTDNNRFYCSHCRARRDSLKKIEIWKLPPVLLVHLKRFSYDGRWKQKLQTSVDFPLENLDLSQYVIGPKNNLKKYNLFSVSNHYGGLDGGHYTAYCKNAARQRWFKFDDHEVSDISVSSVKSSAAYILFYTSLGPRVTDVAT
Method in brief: as §1

[9] = target: USP9X (UniProt Q93008)
Method in brief: as §1

[10] = target: UniProt O00487
Sequence of UniProt O00487 (O00487 whole entry): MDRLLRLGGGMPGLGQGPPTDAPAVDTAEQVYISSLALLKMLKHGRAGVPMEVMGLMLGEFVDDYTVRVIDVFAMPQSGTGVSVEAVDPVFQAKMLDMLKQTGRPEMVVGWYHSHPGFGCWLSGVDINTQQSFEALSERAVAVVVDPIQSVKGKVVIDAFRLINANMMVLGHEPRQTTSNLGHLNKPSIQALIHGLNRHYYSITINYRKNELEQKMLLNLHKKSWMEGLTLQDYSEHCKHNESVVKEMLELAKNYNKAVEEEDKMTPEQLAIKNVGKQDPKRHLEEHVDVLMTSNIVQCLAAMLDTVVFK
Method in brief: as §1

Measured: log2 ratio of Biotin-Ahx-Ub-VS probe labelling

Cc1ncc2c(n1)CCN(C(=O)CCl)C2
inactive: [1] 0.492 | [2] -0.138 | [3] 0.296 | [4] -0.0668 | [5] -0.217 | [6] -0.303 | [7] -0.49 | [8] -0.102 | [9] -0.246 | [10] 0.0218

— the supplement of paper PMC11732987, “Enantioselective OTUD7B fragment discovery through chemoproteomics screening and high-throughput optimisation” (Communications Chemistry, 2025)
